Bioassay records: PubChem, National Center for Advancing Translational Sciences (NCATS)
Sampled rows, rich in hits. Any-hit rate of the full collection: about 7.8%.
HCV inhibitor – HCV inhibition; Potency, µM (top dose mostly 41.8 µM), for inactives: top-dose activity change, negative = inhibition, actives largely listed as inhibitors; 340,000 compounds, 3.4% hits; Huh7.5.1 HCVcc-Cre infection, luciferase reporter, 44 h; active = well fitted inhibition curve with a large enough effect; inconclusive = small, poorly fitted or top-dose-only effect, or another doubt; inactive = no such curve, though single readings can be large or run the other way; note: potency is the fitted concentration of half-maximal effect
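Seed cells (1,000/well) for 4 h; treat with compound and infect with HCVcc-Cre, moi about 0.5. Incubate 44 h, then detect luciferase activity.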
HCMV antiviral – human cytomegalovirus inhibition; 410,000 compounds, 4.5% hits; HFF cells, HCMV-luciferase reporter, 72 h; hits give low values; activity change, negative = inhibition, % at 57.5 µM; in the data active = activity change below about -60%; inconclusive = no clear call, values can overlap the other calls; inactive = above about -39%
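Human foreskin fibroblasts infected with luciferase-reporter HCMV at MOI 1 PFU/cell, compounds at two doses. Luciferase measured 72 h post infection; normalized to buffer-only basal and Salinomycin (10uM) controls.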
VACV mCherry inh – inhibitors of vaccinia virus infection (mCherry reporter signal). 310,000 compounds, 0.63% hits. Potency, µM (series often up to 36.5 µM), for the others: at the highest dose activity change, negative = inhibition, usual class: inhibitors. AID 720579. Vaccinia virus mCherry reporter infection, fluorescence; calls by dose curve; tested in A549 cells; note: potency is the fitted concentration of half-maximal effect; nearly all actives have a fitted effect of over 35% in size
VACV Venus inh – vaccinia inhibition (Venus reporter); Vaccinia virus Venus reporter expression, fluorescence; Potency, µM (series often up to 36.5 µM), inactives show at the highest dose activity change, negative = inhibition, most hits filed as inhibitors; 330,000 compounds, 0.46% hits; AID 720580; calls by dose curve; tested in A549 cells; note: potency is the fitted concentration of half-maximal effect; nearly all actives have a fitted effect of over 30% in size
LASV entry inh – Lassa virus entry inhibition; Lassa virus pseudotype entry inhibition, cell reporter; Potency, µM (series often up to 37.9 µM), for inactives: at the highest dose activity change, negative = inhibition, usual class: inhibitors; 300,000 compounds, 1.2% hits; calls by dose curve; tested in HEK293 cells; note: potency is the fitted concentration of half-maximal effect; nearly all actives have a fitted effect of over 50% in size
MARV entry inh – blocks Marburg virus binding to or entry into cells; Marburg virus pseudotyped entry inhibition, cell reporter; Potency, µM (titrated, usually from 37.8 µM), without a hit: at the top dose activity change, negative = inhibition, actives largely listed as inhibitors; 300,000 compounds, 1.8% hits; AID 540276; calls by dose curve; tested in HEK293 cells; note: potency is the fitted concentration of half-maximal effect
Starred values were filed as active, the others as inactive; i = inactive; ? = inconclusive; . = no result shown; [ ] = dose if it differs, or a comment. % is set by controls: 0 for no effect and ±100 for the full control effect.

SMILES	HCV inhibitor	HCMV antiviral	VACV mCherry inh	VACV Venus inh	LASV entry inh	MARV entry inh
COc1ccccc1NC(=O)c1cc2c(=O)n(Cc3cccs3)ccc2nc1C	.	-23	-18%	-14%	-30%[46.1 µM]	.
CN(C)C(=O)c1ccc(-n2nc(C(F)(F)F)c3c2CCCC3)cc1	10µM*	-1	.	-26%	-8%	?
Cc1ccc(-n2c3c(cc(-c4nc(-c5ccc(Cl)cc5)cs4)c2=O)C(=O)CC(C)(C)C3)cc1C	.	4	-7%	-4%	-4%[46.1 µM]	-28%[46.1 µM]
CCCCCCn1c2c(c(=N)c3c1CCC3)CCC2	10µM*	-104*	.	.	3.7µM*	8.2µM*
O=C(Nc1cccc(NC(=O)c2ccc([N+](=O)[O-])o2)c1)c1ccco1	?	?	13µM*	?	?	?
NC(=O)c1ccccc1OCc1cccc2ccccc12	?	-17	-15%	-13%	1%[46.1 µM]	-25%[46.1 µM]
COC(=O)Nc1ccc(S(=O)(=O)Nc2ccc(C)cc2)cc1	.	.	.	.	.	-2%
CC(C)ON([C@@H](C(=O)NO)C(C)C)S(=O)(=O)c1ccc(-c2ccccc2)cc1	.	.	.	.	3.7µM*	5.2µM*
CC1CCCN(c2ccc(F)cc2N)C1 (stereo unspecified)	?	-78*	-17%	30%	?	?
Cn1nc(C(C)(C)C)cc1C(=O)NCc1ccc(N2CCCC2=O)cc1	?	-100*	.	.	-28%	?
CNC(=O)c1c[nH]c2ccc(S(=O)(=O)Nc3cccc(Cl)c3C)cc2c1=O	.	70	-16%	-17%	-15%[46.1 µM]	-10%[46.1 µM]
Cc1cn2c(=O)cc(COC(=O)c3ccc(NC(=O)c4ccccc4C)cc3)nc2s1	.	-33	-10%	-7%	10%[46.1 µM]	.
Cc1cc(C)n2nc(C(=O)NC(c3ccccc3)c3ccccc3)nc2n1	?	-74*	-8%	10%	?	?
Cc1cccc(C)c1Nc1nnc(SCc2cn3cccc(C)c3n2)s1	-12%	-70*	.	.	.	1%
COC(=O)Nc1ccc(S(=O)(=O)Nc2ccc(O)cc2)cc1	?	-67*	-15%	-22%	-28%	8%
CCCCn1c2c(cc(C(=O)OC)c1=O)C(=O)CCC2	6%	0	-9%	-8%	.	.
CCOC(=O)[C@]12C[C@]3(C)CCN(C(=O)N[C@@H]1c1ccccc1)[C@@H]32	.	.	.	.	.	34%[14.2 µM]
CN(C)c1ccc(-c2cc(NCc3cccnc3)ncn2)cc1	.	.	-5%	0%	.	.
Oc1ccc(Br)cc1-c1cc(-c2ccccc2Cl)[nH]n1	7.9µM*	0	?	-28%	.	.
COc1ccc(NC(=O)COC(=O)c2cc(OC)c(OC)cc2NC(=O)c2ccco2)cc1OC	-23%	-66*	.	.	-15%	-5%
COc1ccc(CNc2ncc(-c3ccc(F)cc3)n2C)c2ccccc12	1%	-84*	?	-10%	-26%[46.1 µM]	?
Cc1cccc(N2CCN(C(=O)CC(NC(=O)c3ccccc3)c3ccccc3)CC2C)c1 (stereo unspecified)	-28%	-66*	-19%	-21%	?	?
COc1ccc(NC(=O)c2nc(S(=O)(=O)Cc3ccc(C)cc3)ncc2Cl)cc1	.	-97*	?	?	?	?
COc1ccc(C(C#N)=Cc2ccc(OC)c(OC)c2)cc1	.	-15	-17%	-28%	.	.
COc1ccc(CN2CC(=O)N(c3cc(Cl)ccc3OC)C2=S)cc1OC	11µM*	-29	.	.	.	.
SMILES	HCV inhibitor	HCMV antiviral	VACV mCherry inh	VACV Venus inh	LASV entry inh	MARV entry inh
C=CCOC(=O)N[C@H](C(C(=O)OC)=C(C)NCc1ccccc1)c1ccc(Br)cc1	.	.	.	.	.	7%[14.2 µM]
CCOC(=O)C1CCN(C(=O)CN2c3ccc(CC)cc3-c3ccccc3S2(=O)=O)CC1	.	-2	-13%	-14%	23%[46.1 µM]	27%[46.1 µM]
COc1ccc(C2CC(=O)Oc3c(C(CCN4CCCCC4)c4ccc(N(C)C)cc4)c(OC)cc(OC)c32)cc1 (stereo unspecified)	-11%	-60*	?	?	.	.
Cc1ccc(NC(=S)N2CCN(Cc3ccc4c(c3)OCO4)CC2)c(C)c1	-13%	?	-7%	-14%	22%	0%
Cc1oc(-c2ccccc2Cl)nc1Cn1cccc1C1=NC(c2ccccc2)CO1 (stereo unspecified)	11µM*	?	-28%	-12%	7.3µM*	?
Cc1ccc(C)c(OCCC(=O)Nc2ccc(S(=O)(=O)N3CCCC3)cc2)c1	8.9µM*	-29	.	.	.	.
COCCNC(=O)C1CCCN(Cc2cccc(C#N)c2)CC1 (stereo unspecified)	.	-61*	41%	15%	.	.
CC(C)C[C@@H]1CN(CCCC[C@H]2CNC(=O)C(=O)N2CCC2CCCCC2)C(=O)C(=O)N1CCC1CCCCC1	.	-15	?	?	.	.
CCCCS(=O)(=O)CC(COc1ccccc1)OC(=O)c1ccccc1 (stereo unspecified)	-1%	-18	.	7.9µM*	-1%	-2%
COc1ccc(C(=O)N2c3ccc(C)cc3C(C)(c3ccccc3)CC2(C)C)cc1 (stereo unspecified)	.	-71*	-13%	-10%	-9%[46.1 µM]	.
CC(C)(C)c1ccc(CNc2ccc([N+](=O)[O-])cn2)cc1	10%	106	i	-26%	?	?
O=C(CNc1cccc(S(=O)(=O)N2CCCC2)c1)Nc1ccc(C(F)(F)F)cc1	10µM*	-69*	?	-29%	?	?
COc1ccc(/C=N/NC(=O)c2c(C)nc3ccc(Cl)cn23)cc1OC	5%	-8	.	.	.	.
CS(=O)(=O)c1ncc(Cl)c(C(=O)N2CCN(c3cccc(Cl)c3)CC2)n1	.	-101*	-4%[7.34 µM]	-10%[7.34 µM]	?	?
Oc1ccc(Nc2ncnc3scc(-c4ccccc4)c23)cc1	8.9µM*	-64*	0%	-29%	?	?
COc1cc(OC)c(/C=C/c2cc(/C=C/c3c(OC)cc(OC)cc3OC)[n+](C)c3ccccc23)c(OC)c1	.	.	?	-7%	.	.
CCOc1cc(CNC(=O)C2COc3ccccc3C2)cc(OCC)c1OCC (stereo unspecified)	.	16	-11%	-8%[7.34 µM]	-3%[46.1 µM]	.
CC(C)(C)c1ccc(C(=O)Nc2ccc(S(=O)(=O)Nc3cnc4ccccc4n3)cc2)cc1	14%	-70*	-6%	-2%	-8%	?
Cc1cc(C)c(S(C)(=O)=O)c(S(=O)(=O)c2ccc(Cl)cc2)n1	16%	-98*	-11%[1.46 µM]	-25%	-1%	-11%
